# PubChem BioAssay (NCATS)
# Inconclusive results are not listed. Active and inactive are the calls of the source. Unless noted, the call rests on the fitted dose curve; in most records, active means well fitted curve in the direction sought with a large enough effect; inconclusive means small, poorly fitted or top-dose-only effect, or another doubt; inactive means no such curve, though single readings can be large; an effect the other way counts as inactive or inconclusive.
# How the values were obtained:
# [1] = qHTS to identify inhibitors of the type 1 interferon - major histocompatibility complex class I in skeletal muscle: primary screen against the NCATS Mechanism Interrogation Plate v5.0 (MIPE) Libary (AID 1347411); details: iHSKM cells + IFN-b, HiBiT-tagged MHC-I luminescence, 24 h; series mostly up to 45.8 µM; further: nearly all actives have a fitted effect of over 65% in size; further: potency means the concentration at half of the fitted maximal effect;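 on activity change, negative = inhibition: plate controls were vehicle for no effect and reference inhibitor for full effect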
# Outline: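 HLA-B HiBit myoblasts, dexamethasone-free medium + 4 ng/ml IFN-b, 24 h compound, 11-pt 1:3 from 46 uM final. Readout: Nano-Glo HiBiT lytic luminescence after 10 min lysis, RT.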
# [2] = Primary qHTS for inhibitors of nuclear receptor binding SET domain protein 2 (NSD2) in an isogenic RCH-ACV NSD2 p.E1099K mutant (9B) (AID 1645876); details: RCH-ACV NSD2 E1099K (9B) viability, CellTiter-Glo, 72 h; series mostly up to 44.9 µM; further: nearly all actives have a fitted effect of over 70% in size; further: potency means the concentration at half of the fitted maximal effect; on activity change, negative = viability loss: on the % scale 0 is the no-effect control and ±100 the full control effect
# [3] = Primary qHTS for inhibitors of nuclear receptor binding SET domain protein 2 (NSD2) in an RCH-ACV wild type WT cells (2C) (AID 1645877); details: RCH-ACV (leukaemia line) NSD2 WT (2C) viability, CellTiter-Glo, 72 h; series mostly up to 44.9 µM; further: nearly all actives have a fitted effect of over 70% in size; further: potency means the concentration at half of the fitted maximal effect
# [4] = molecular target: Phospholipid hydroperoxide glutathione peroxidase GPX4 (Homo sapiens) (UniProt P36969); assay: Primary qHTS Assay for Inhibitors of Recombinant Selenoprotein Glutathione Peroxidase 4 (GPX4) (AID 1845192); details: recombinant GPX4, GR-coupled NADPH fluorescence, 15 min; series mostly up to 50 µM; further: nearly all actives have a fitted effect of over 65% in size; on activity change, negative = inhibition: on the % scale 0 is the no-effect control and ±100 the full control effect
# Chain of Phospholipid hydroperoxide glutathione peroxidase GPX4 (Homo sapiens) (P36969 whole entry, looked up): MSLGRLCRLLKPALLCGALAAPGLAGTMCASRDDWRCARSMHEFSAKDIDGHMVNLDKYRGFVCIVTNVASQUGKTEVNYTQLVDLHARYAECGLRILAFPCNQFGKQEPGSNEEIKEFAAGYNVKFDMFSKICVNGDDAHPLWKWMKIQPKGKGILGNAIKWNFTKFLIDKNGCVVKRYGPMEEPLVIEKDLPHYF
# Outline: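 qHTS, GR-coupled: GPX4 200 nM + cpd 30 min RT → GSH 1 mM, NADPH 0.5 mM, GR 100 nM → CHP 0.5 mM start; fluor 340/450 at t0 and t15 min; no-enzyme wells as control.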
# [5] = qHTS drug screen for cell cycle checkpoint inhibitors in PARPi-resistant BRCA-mutant ovarian cancer cell lines. (AID 1963452; calls by dose curve; further: potency means the concentration at half of the fitted maximal effect); details: PEO1/OlaR viability, CellTiter-Glo luminescence, 96 h; for Z-AUC: stronger effect = lower value
# Outline: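 PEO1, PEO4 and PEO1/OlaR ovarian cancer cells, 600 per well, exposed 96 h at 37C to a dilution series. Viability read by CellTiter-Glo luminescence, normalized to DMSO and empty wells; activity summarized as Z-AUC.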
# [6] = molecular target: Tyrosine-protein kinase Yes (Homo sapiens) (UniProt P07947); assay: qHTS for small molecule inhibitors of Yes1 kinase: Primary Screen (AID 686947); details: Yes1 kinase biochemical qHTS inhibition; series mostly up to 76.9 µM;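 further: plate controls were DMSO with enzyme for no effect and no-enzyme DMSO wells for full effect; nearly all actives have a fitted effect of over 60% in size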
# Chain of Tyrosine-protein kinase Yes (Homo sapiens) (P07947 whole entry, looked up): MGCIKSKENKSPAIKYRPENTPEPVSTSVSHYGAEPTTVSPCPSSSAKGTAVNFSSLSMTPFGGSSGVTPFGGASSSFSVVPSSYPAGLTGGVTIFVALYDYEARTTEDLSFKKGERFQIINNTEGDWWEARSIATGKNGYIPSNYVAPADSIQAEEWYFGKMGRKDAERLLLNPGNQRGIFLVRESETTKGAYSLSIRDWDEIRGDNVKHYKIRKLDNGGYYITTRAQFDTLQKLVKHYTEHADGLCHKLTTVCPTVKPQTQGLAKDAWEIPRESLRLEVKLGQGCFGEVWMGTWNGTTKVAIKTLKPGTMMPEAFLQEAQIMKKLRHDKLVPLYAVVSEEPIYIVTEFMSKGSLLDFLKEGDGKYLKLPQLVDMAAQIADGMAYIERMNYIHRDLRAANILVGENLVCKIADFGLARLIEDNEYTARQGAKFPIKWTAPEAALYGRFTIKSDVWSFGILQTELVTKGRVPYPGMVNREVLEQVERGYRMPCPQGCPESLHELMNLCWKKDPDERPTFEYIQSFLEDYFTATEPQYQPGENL
# Outline: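 In this qHTS format, inhibition is expressed relative to DMSO controls with enzyme (maximum) and without enzyme (minimum). The 60 min room-temperature reaction uses 0.1 mM ATP, with ADP detected by luminescence.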
# [7] = qHTS for small molecule inhibitors of Yes1 kinase: Counter Assay (AID 686950); details: series mostly up to 76.9 µM;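 further: no kinase present so only ADP-Glo detection of a fixed ADP amount is tested; luminescence from ADP-Glo reporting ADP in a fixed ATP and ADP mixture; 0% = DMSO wells with ATP plus ADP and -100% = ATP-only wells without ADP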
# Outline: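 Measuring interference with ADP-Glo, the assay ran 60 min at room temperature on an ATP/ADP mix lacking enzyme. Values were normalized to ATP-plus-ADP (maximum) and ATP-only (minimum) DMSO controls.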
# [8] = molecular target: Glutathione peroxidase 1 (Homo sapiens) (UniProt P07203); assay: Primary qHTS Assay for Inhibitors of Recombinant Selenoprotein Glutathione Peroxidase 1 (GPX1) (AID 1845191); details: recombinant GPX1, GR-coupled NADPH fluorescence, 15 min; series mostly up to 48.8 µM; further: nearly all actives have a fitted effect of over 65% in size; on activity, negative = inhibition: on the % scale 0 is the no-effect control and ±100 the full control effect
# Chain of Glutathione peroxidase 1 (Homo sapiens) (P07203 whole entry, looked up): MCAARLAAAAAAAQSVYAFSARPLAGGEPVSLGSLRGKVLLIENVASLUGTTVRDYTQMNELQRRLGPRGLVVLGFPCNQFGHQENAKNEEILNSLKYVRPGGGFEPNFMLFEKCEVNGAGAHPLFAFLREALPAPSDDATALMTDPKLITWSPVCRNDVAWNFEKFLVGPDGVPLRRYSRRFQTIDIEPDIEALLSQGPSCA
# Outline: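 GPX1 10 nM, GR 100 nM, GSH 1 mM, NADPH 0.5 mM, CHP 0.5 mM (final). 30-min cpd preincubation, RT. Ex340/Em450 read t=0, t=15 min.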
# [9] = NCATS anti-infectives library activity on HEK293 viability as a counter-qHTS vs the C. elegans viability qHTS (AID 1745854); details: HEK293 viability counter-screen; series mostly up to 41.8 µM; further: on the % scale 0 is the no-effect control and ±100 the full control effect
# Outline: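 CellTiter-Glo luminescence, read on a CCD imager, scored viability of HEK293 cells after 24 hr compound exposure at 37C. Library tested in several concentrations, 1:5 steps, up to 41.7 uM; digitonin served as control.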
# [10] = measured here: PEO1 parental Z-AUC
compound,measurement,setting,value
Cc1onc(-c2ccc(F)cc2)c1COc1ccc(C(=O)N2CCS(=O)(=O)CC2)cn1,Potency,[1],inactive
same,Potency,[2],inactive
same,Potency,[3],inactive
same,Potency,[4],inactive
same,Z-AUC,[5],0.971 (inactive)
same,Z-AUC,[5]; [10],1.31
same,Z-AUC,[5]; measured here: PEO4 Z-AUC,0.844
C=C1C[C@H]2C=Nc3cc(OCCCOc4cc5c(cc4OC)C(=O)N4CC(=C)C[C@H]4C=N5)c(OC)cc3C(=O)N2C1,Potency,[1],inactive
same,Potency,[2],inactive
same,Potency,[3],inactive
same,Z-AUC,[5],1.4 (inactive)
same,Z-AUC,[5]; [10],0.729
same,Z-AUC,[5]; measured here: PEO4 Z-AUC,0.852
O=c1c(-c2ccc(O)cc2)coc2c([C@@H]3O[C@H](CO)[C@@H](O)[C@H](O)[C@H]3O)c(O)ccc12,Potency,[1],inactive
same,Potency,[2],inactive
same,Potency,[3],inactive
same,Z-AUC,[5],1.23 (inactive)
same,Z-AUC,[5]; [10],1.96
same,Z-AUC,[5]; measured here: PEO4 Z-AUC,1.37
Fc1ccc(-c2csc3ncnc(NCc4ccc5c(c4)OCO5)c23)cc1,Potency,[1],inactive
same,Potency,[2],8.33 µM (active)
same,Potency,[4],inactive
same,Z-AUC,[5],0.367 (inactive)
same,Z-AUC,[5]; [10],0.157
same,Z-AUC,[5]; measured here: PEO4 Z-AUC,0.314
COc1ccc(COc2ccc(Cc3cnc(N)nc3N)cc2OC)cc1,Potency,[6],inactive
same,outcome,[7],inactive
same,Potency,[1],inactive
same,Potency,[2],inactive
same,Potency,[3],inactive
same,Potency,[4],inactive
same,Z-AUC,[5],0.614 (inactive)
same,Z-AUC,[5]; [10],0.516
same,Z-AUC,[5]; measured here: PEO4 Z-AUC,0.82
CC1(N)CCN(c2cccnc2NC(=O)c2nc(-c3ncccc3C(F)(F)F)cnc2N)CC1,Potency,[1],inactive
same,Potency,[2],16.6 µM (active)
same,Potency,[3],20.9 µM (active)
same,Z-AUC,[5],0.421 (inactive)
same,Z-AUC,[5]; [10],-0.000608
same,Z-AUC,[5]; measured here: PEO4 Z-AUC,0.765
COc1ccc(S(=O)(=O)N[C@@H](CNc2nc(C)nc(N3CCC(c4ccc5c(n4)NCCC5)CC3)c2C)C(=O)O)cc1,Potency,[1],inactive
same,Potency,[2],inactive
same,Potency,[3],inactive
same,Potency,[4],inactive
same,Potency,[5],0.0616 µM (active)
same,Z-AUC,[5]; [10],-1.54
same,Z-AUC,[5]; measured here: PEO4 Z-AUC,-1.12
Cc1cc(C)c2c(c1)[C@@H](N(Cc1cc(C(F)(F)F)cc(C(F)(F)F)c1)c1nnn(C)n1)CCCN2CC1CCC(C(=O)O)CC1 (stereo partly specified),Potency,[1],inactive
same,Potency,[2],inactive
same,Potency,[8],inactive
same,Z-AUC,[5],0.561 (inactive)
same,Z-AUC,[5]; [10],1.04
same,Z-AUC,[5]; measured here: PEO4 Z-AUC,0.634
Cc1cc(O)cc2c1[C@]1(C)CC[C@H]3C(C)(C)CCC[C@]3(C)[C@H]1C2,"activity change, negative = inhibition",[1],-19.8% [at 5.1 µM] (inactive)
same,"activity change, negative = viability loss",[2],-32.6% [at 4.96 µM] (inactive)
same,"activity, negative = inhibition",[8],-4.81% [at 4.49 µM] (inactive)
same,outcome,[4],inactive [at 4.52 µM]
same,Z-AUC,[5],1.24 (inactive)
same,Z-AUC,[5]; [10],0.915
same,Z-AUC,[5]; measured here: PEO4 Z-AUC,1
Cc1ccc(NS(=O)(=O)c2ccc3c(c2)C2C=CCC2C(c2ccc(C(=O)O)cc2)N3)cc1C (stereo unspecified),Potency,[1],inactive
same,Potency,[2],inactive
same,Potency,[3],inactive
same,Z-AUC,[5],-0.665 (inactive)
same,Z-AUC,[5]; [10],-0.264
same,Z-AUC,[5]; measured here: PEO4 Z-AUC,-0.866
O=C1OC2(CCC(C(=O)Nc3ccn(-c4ccccc4F)n3)CC2)c2cnccc21 (stereo unspecified),Potency,[1],inactive
same,Potency,[2],inactive
same,Potency,[3],inactive
same,Potency,[4],inactive
same,Z-AUC,[5],0.0773 (inactive)
same,Z-AUC,[5]; [10],0.881
same,Z-AUC,[5]; measured here: PEO4 Z-AUC,0.97
COCCOC(=O)N1CCN(S(=O)(=O)c2cc(F)c(Oc3ccc(Cl)cc3)c(F)c2)C(C(=O)NO)C1 (stereo unspecified),Potency,[1],18.6 µM (active)
same,Potency,[2],5.9 µM (active)
same,Potency,[3],4.68 µM (active)
same,Potency,[4],inactive
same,Z-AUC,[5],-1.01 (inactive)
same,Z-AUC,[5]; [10],-1.23
same,Z-AUC,[5]; measured here: PEO4 Z-AUC,-1.17
Cc1cc(Nc2cc(N)ncn2)c(=O)n2c1C(=O)NC21CCCCC1,Potency,[1],inactive
same,Potency,[2],2.57 µM (active)
same,Potency,[9],inactive
same,Potency,[4],inactive
same,Z-AUC,[5],-0.649 (inactive)
same,Z-AUC,[5]; [10],0.752
same,Z-AUC,[5]; measured here: PEO4 Z-AUC,0.801
C=CC(=O)N1CC(N2CCN(C(=O)CNc3cc(C4(C)CC4)c(Cl)cc3O)CC2)C1,Potency,[1],inactive
same,Potency,[2],23.5 µM (active)
same,Potency,[8],inactive
same,Potency,[4],inactive
same,Z-AUC,[5],-0.243 (inactive)
same,Z-AUC,[5]; [10],-0.485
same,Z-AUC,[5]; measured here: PEO4 Z-AUC,-0.295
CCC1CCCCN1C(=O)n1ncc(C(O)(c2ccccc2)c2ccccc2)n1 (stereo unspecified),Potency,[1],inactive
same,Potency,[2],10.5 µM (active)
same,Potency,[3],14.8 µM (active)
same,Potency,[4],inactive
same,Z-AUC,[5],0.1 (inactive)
same,Z-AUC,[5]; [10],0.47
same,Z-AUC,[5]; measured here: PEO4 Z-AUC,0.409
